Bioassay records: PubChem BioAssay, National Center for Advancing Translational Sciences (NCATS)
An excerpt weighted towards active compounds, which were near 16% of everything screened.
miR-21 act: qHTS Assay for Modulators of miRNAs and/orActivators of miR-21 | HeLa miR-21 FLuc reporter, luciferase, 48 h | Potency, µM (top dose mostly 38.3 µM), inactives show at the top dose activity change, positive = activation, most hits filed as activators | 340,000 tested, under 10 active;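 further: % of control where 0% means no effect; miR-21 action dims this reporter so a rising signal means less miR-21 action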
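Compounds were titrated across several concentrations (up to approximately 40 uM) and incubated 48 hours with HeLa miR-21-FLuc reporter cells (miR-21 target sequence downstream of FLuc, endogenous miR-21). Readout was firefly luciferase luminescence after lytic detection reagent.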
DT40 TDP1 CPT: qHTS for Inhibitors of human tyrosyl-DNA phosphodiesterase 1 (TDP1): qHTS in cells in presence of CPT; chicken DT40 Tdp1-/-;hTDP1 cells + 20 nM CPT, ATP luminescence, 48 h; Potency, µM (titrated, usually from 46.2 µM), for the others: at the highest dose activity change, negative = growth inhibition, most hits filed as inhibitors; hit rate 12% among 420,000; AID 686979, 2013; further: potency means the concentration at half of the fitted maximal effect; on the % scale 0 is the no-effect control and ±100 the full control effect; nearly all actives have a fitted effect of over 55% in size
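Cell growth measured by CellTiter-Glo luminescence after a minimum 48 h, 37 C compound exposure with 20 nM CPT in Tdp1-knockout DT40 cells stably expressing hTDP1, seeded 400/well; qHTS titration format.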
TDP1 cell noCPT: qHTS for Inhibitors of human tyrosyl-DNA phosphodiesterase 1 (TDP1): qHTS in cells in absence of CPT; hit rate 15% among 420,000; Potency, µM (series often up to 46.2 µM), inactives show top-dose activity change, negative = growth inhibition, most hits filed as inhibitors; AID 686978, 2013; DT40 Tdp1-/- hTDP1 cells, no CPT, ATP luminescence, 48 h; further: potency means the concentration at half of the fitted maximal effect; on the % scale 0 is the no-effect control and ±100 the full control effect; nearly all actives have a fitted effect of over 55% in size
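Compound effects on proliferation are scored in DT40 Tdp1-/-;hTDP1 cells in the absence of CPT. ATP levels (CellTiter-Glo luminescence) are recorded after a ≥48 hr, 37 °C incubation.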
TDP1 block: qHTS Assay for Inhibitors of Tyrosyl-DNA Phosphodiesterase (TDP1); Tyrosyl-DNA phosphodiesterase 1 (Homo sapiens), Q9NUW8; recombinant TDP1, AlphaScreen DNA substrate cleavage; hit rate 0.28% among 350,000; Potency, µM (titrated, usually from 130 µM), for inactives: at the highest dose activity change, negative = inhibition, most hits filed as inhibitors; AID 485290, 2010; further: potency means the concentration at half of the fitted maximal effect; on the % scale 0 is the no-effect control and ±100 the full control effect; nearly all actives have a fitted effect of over 40% in size
Target sequence (Q9NUW8 whole entry, looked up): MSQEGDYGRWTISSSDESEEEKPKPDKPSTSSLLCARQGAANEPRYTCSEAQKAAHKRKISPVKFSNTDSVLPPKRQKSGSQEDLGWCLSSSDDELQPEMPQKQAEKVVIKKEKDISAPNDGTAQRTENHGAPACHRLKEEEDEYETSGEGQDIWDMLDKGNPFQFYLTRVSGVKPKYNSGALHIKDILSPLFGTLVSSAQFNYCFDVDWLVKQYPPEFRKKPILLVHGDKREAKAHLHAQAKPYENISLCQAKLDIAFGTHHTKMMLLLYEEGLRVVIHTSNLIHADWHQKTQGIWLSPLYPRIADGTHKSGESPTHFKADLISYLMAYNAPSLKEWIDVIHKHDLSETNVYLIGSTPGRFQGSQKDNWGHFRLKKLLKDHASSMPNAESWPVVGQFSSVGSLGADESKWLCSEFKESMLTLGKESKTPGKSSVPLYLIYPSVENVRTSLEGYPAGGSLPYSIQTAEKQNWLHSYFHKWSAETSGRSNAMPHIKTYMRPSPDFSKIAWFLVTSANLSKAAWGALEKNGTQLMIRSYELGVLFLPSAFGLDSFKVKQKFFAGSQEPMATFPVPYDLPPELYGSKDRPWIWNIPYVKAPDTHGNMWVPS
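Compounds were preincubated with Tdp1 (1 nM final) for 15 min at room temperature before substrate (15 nM final) started a 5 min reaction; beads (10 ug/ml final) were then added for 10 min before AlphaScreen detection.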
uPA surface inh: qHTS for Inhibitors of Cell Surface uPA Generation. AID 540303, 2011. hit rate 0.31% among 330,000. Potency, µM (series often up to 38.3 µM), for inactives: top-dose activity change, negative = inhibition, actives largely listed as inhibitors. cell surface uPA generation assay, qHTS; active means well fitted inhibition curve with a large enough effect; inconclusive means small, poorly fitted or top-dose-only effect; inactive means no such curve, though single readings can be large or run the other way; tested in mouse RAW 264.7 cells; further: potency means the concentration at half of the fitted maximal effect; on the % scale 0 is the no-effect control and ±100 the full control effect; nearly all actives have a fitted effect of over 55% in size
* hit, by the source's call; [ ] = remark or other dose. Unless noted, the call rests on the fitted dose curve; in most records, active means well fitted curve in the direction sought with a large enough effect; inconclusive means small, poorly fitted or top-dose-only effect, or another doubt; inactive means no such curve, though single readings can be large; an effect the other way counts as inactive or inconclusive.

`O=C(Nc1cccc(C(F)(F)F)c1)c1cc(-c2cccs2)on1` gave miR-21 act -3.0%, DT40 TDP1 CPT -15.4%, TDP1 cell noCPT inconclusive and TDP1 block -2.9%.
COC(=O)/C=C1/C(=O)N/C(=N\c2nc(C)cc(C)n2)N1c1ccc(OC)cc1 was read as miR-21 act -8.1%, DT40 TDP1 CPT 20.5%, TDP1 cell noCPT 0.8%, TDP1 block 3.0% and uPA surface inh -2.7%.
`O=C(Cn1cc(S(=O)(=O)Cc2ccccc2Cl)c2ccccc21)NCCc1ccccc1` gave miR-21 act -4.9%, DT40 TDP1 CPT inconclusive, TDP1 cell noCPT inconclusive and TDP1 block 6.2%.
O=C(Nc1ccc(C(=O)O)cc1)Nc1cccc2ccccc12 was read as miR-21 act -4.8%, DT40 TDP1 CPT 1.1%, TDP1 cell noCPT 3.4%, TDP1 block 6.5%[56.1 µM] and uPA surface inh -5.9%.
`CC(C)(C)C1CCc2nc(NC(=O)Cc3ccc(Cl)cc3)sc2C1` (centres undefined) gave miR-21 act -52.3%, DT40 TDP1 CPT 6.51µM*, TDP1 cell noCPT 7.31µM* and TDP1 block 2.9%.
`CCCC[C@@H]1C[C@H]1C(NC(=O)c1ccccc1)c1ccccc1` (some centres undefined) gave TDP1 block 0.3%.
Cc1ccc(S(=O)(=O)Nc2ccc3ccccc3c2[N+](=O)[O-])cc1 was read as DT40 TDP1 CPT inconclusive, TDP1 cell noCPT inconclusive and uPA surface inh -0.9%.
O=C(/C=C/c1cn(CC(O)CN2CCCCC2)c2ccccc12)c1ccccc1 (centres undefined) was read as miR-21 act -0.5%, DT40 TDP1 CPT inconclusive, TDP1 cell noCPT inconclusive, TDP1 block 1.4% and uPA surface inh -5.0%.
COc1cc(-c2cc(OC)c3c(C)oc(C)c3c(=O)c2)ccc1OC(=O)c1ccccc1Cl was read as miR-21 act -13.7%, DT40 TDP1 CPT 5.8µM*, TDP1 cell noCPT 4.61µM* and TDP1 block 6.8%.
For COc1ccc(-c2nn(Cc3ccccc3)cc2C(=O)N2CCN(c3ccccn3)CC2)cc1OC the results were DT40 TDP1 CPT -2.7%, TDP1 cell noCPT -19.7%, TDP1 block -2.5%[56.1 µM] and uPA surface inh -7.3%.
For CCCCCCCCN1C(=O)[C@H](CC(=O)N2CCN(C(=O)c3ccco3)CC2)C[C@@]2(C(=O)OC)CC(C)(C)CC=C12 the results were DT40 TDP1 CPT 11.6µM* and TDP1 cell noCPT 14.6µM*.
FC(F)(F)c1cccc(Cn2c3[n+](c4ccc(C(F)(F)F)cc42)CCCCC3)c1 was read as miR-21 act 21.3%, DT40 TDP1 CPT inconclusive, TDP1 cell noCPT 23.1µM*, TDP1 block 4.6% and uPA surface inh -2.5%.
`CCc1nc2c(OCc3cccc(Cl)c3)cccn2c1N(C)C(=O)Nc1ccccc1OC` gave DT40 TDP1 CPT 18.4µM* and TDP1 cell noCPT 23.1µM*.
`Cc1cc(C)nc(-n2nc(C)cc2NC(=O)CN2CCC(C)CC2)n1` gave miR-21 act -0.7%, DT40 TDP1 CPT 5.17µM*, TDP1 cell noCPT 5.8µM*, TDP1 block 0.0% and uPA surface inh -2.9%.
Screening CCN1c2ccccc2-c2nc(SCC(=O)NCc3ccccc3)ncc2S1(=O)=O returned miR-21 act 15.4%, DT40 TDP1 CPT 18.4µM*, TDP1 cell noCPT 23.1µM* and TDP1 block -2.6%.
O=C(c1noc2c1CCCCC2)N1CCN(C(c2ccccc2)c2ccccc2)CC1 was read as DT40 TDP1 CPT 13µM*, TDP1 cell noCPT 20.6µM* and uPA surface inh 0.3%.
Screening CCOc1ccc(/C=C/C(=O)Nc2ccc3nc(N(CC)CC)cc(C)c3c2)cc1OC returned miR-21 act inconclusive, DT40 TDP1 CPT 5.17µM*, TDP1 cell noCPT 10.3µM* and TDP1 block 0.0%.
For Cc1nn2c(=O)cc(COC(=O)c3ccc(NC(=O)COc4ccccc4F)cc3)nc2s1 the results were miR-21 act -5.7%, DT40 TDP1 CPT 5.8µM*, TDP1 cell noCPT 5.17µM* and TDP1 block 6.2%.
Cc1cc(C(=O)N(C2CCCCC2)C2CCCCC2)no1 was read as miR-21 act 3.5%, DT40 TDP1 CPT 13µM*, TDP1 cell noCPT 8.2µM*, TDP1 block -2.0% and uPA surface inh 11.0%.
COc1cc2[nH]c(=O)n(CCCCCC(=O)N3CCN(c4ccccn4)CC3)c(=O)c2cc1OC was read as miR-21 act 0.9%, DT40 TDP1 CPT inconclusive, TDP1 cell noCPT inconclusive and TDP1 block 1.1%.
Screening CCOC(=O)N1CCC(Nc2c(N3CCN(c4cc(Cl)ccc4C)CC3)c(=O)c2=O)CC1 returned miR-21 act 21.0%, DT40 TDP1 CPT inconclusive, TDP1 cell noCPT inconclusive, TDP1 block 4.9% and uPA surface inh -15.8%.
Screening Cc1cc(NC(=O)c2cc3ccccc3o2)ccc1NC(=O)c1ccccc1 returned miR-21 act -4.7%, DT40 TDP1 CPT -24.1%, TDP1 cell noCPT inconclusive and uPA surface inh 0.9%.
Cc1cccc(N2CCN(C(=O)c3cc(=O)[nH]c4ccccc34)CC2)c1C was read as miR-21 act -0.2%, DT40 TDP1 CPT inconclusive, TDP1 cell noCPT -13.6%, TDP1 block 3.7% and uPA surface inh -0.8%.
CC(=O)N1CCc2c(sc3nc(SCC(C)C)n(-c4ccc(C)c(Cl)c4)c(=O)c23)C1 was read as miR-21 act 26.5%, DT40 TDP1 CPT 23.1µM*, TDP1 cell noCPT inconclusive and TDP1 block 11.8%.
`CCc1nc2ccccc2c(C(=O)OCC(=O)N(C)Cc2ccccc2)c1C` gave DT40 TDP1 CPT inconclusive, TDP1 cell noCPT inconclusive, TDP1 block -3.5% and uPA surface inh 1.2%.
For CN1C(=O)C2C3c4ccccc4C(c4ccccc43)[C@@H]2C1=O (some centres undefined) the results were miR-21 act -1.8%, DT40 TDP1 CPT inconclusive, TDP1 cell noCPT inconclusive and uPA surface inh -22.5%.
For CC1CCC(NC(=O)CN(C)S(=O)(=O)c2cccc3cccnc23)CC1 (centres undefined) the results were miR-21 act -1.7%, DT40 TDP1 CPT -10.9%, TDP1 cell noCPT -25.8% and uPA surface inh 7.7%.
Cc1cc(C(=O)N/N=C/c2cc(N=Nc3ccccc3)ccc2O)n[nH]1 was read as miR-21 act -17.9%, DT40 TDP1 CPT 5.8µM*, TDP1 cell noCPT 6.51µM*, TDP1 block -1.1% and uPA surface inh -19.4%.
